# Assay results taken from PubChem BioAssay (NCI).
# The panel holds about 79,000 compounds, 15% with a hit somewhere; the sample as a whole holds those more often. Unmarked numbers belong to inactive results. Active and inactive are the calls of the source. No stated cut-off is given here; in the data, active means growth inhibition above about 70%; inactive means the rest.
# Columns and labels:
# [1] = NCI Yeast Anticancer Drug Screen. Data for the rad50 strain (AID 155);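 further: 0% = growth of vehicle-only cultures of the same strain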; details: S. cerevisiae rad50 strain growth inhibition, stronger effect = higher value
# Procedure, shortened: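 Relative growth inhibition (compound vs vehicle) was measured in yeast with a defined repair-gene alteration.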
# [2] = NCI Yeast Anticancer Drug Screen. Data for the mec2-1 strain (AID 157); details: S. cerevisiae mec2-1 strain, stronger effect = higher value
# Procedure, shortened: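 Mutant yeast (mec2-1) grown with compound; growth inhibition relative to vehicle control reported.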
# [3] = NCI Yeast Anticancer Drug Screen. Data for the sgs1 mgt1 strain (AID 161);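 further: 0% = growth of cultures given vehicle only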; details: S. cerevisiae sgs1 mgt1 strain, stronger effect = higher value
# Procedure, shortened: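 Growth of a repair-deficient yeast mutant was monitored after compound treatment and expressed as inhibition relative to vehicle-treated cultures.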
# [4] = NCI Yeast Anticancer Drug Screen. Data for the cln2 rad14 strain (AID 165);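 further: 0% = growth equal to vehicle treated cultures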; details: S. cerevisiae cln2 rad14 strain, stronger effect = higher value
# Procedure, shortened: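 Readout is yeast growth inhibition versus vehicle-treated controls, using a strain with cln2 and rad14 alterations exposed to compound.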
# [5] = NCI Yeast Anticancer Drug Screen. Data for the bub3 strain (AID 167); details: S. cerevisiae bub3 mutant strain, stronger effect = higher value
# Procedure, shortened: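 Screening used yeast with an engineered genetic alteration affecting cell cycle control. Compound-exposed cultures were compared with vehicle cultures, and reduced growth was taken as inhibition.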
# [6] = NCI Yeast Anticancer Drug Screen. Data for the mlh1 rad18 strain (AID 175); details: S. cerevisiae mlh1 rad18 strain growth inhibition, stronger effect = higher value
# Procedure, shortened: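 Genetically defined yeast (DNA repair-deficient) exposed to compounds; growth inhibition determined relative to vehicle.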
# [7] = at 5.0 µM (retest, dose inferred, filed as 0.5)
# [8] = at 50.0 µM (retest, dose inferred, filed as 5.0)
Structure (SMILES),"growth inhibition [1, 7]","growth inhibition [1, 8]",growth inhibition ([1]; at 50.0 µM),"growth inhibition [2, 7]","growth inhibition [2, 8]",growth inhibition ([2]; at 50.0 µM),"growth inhibition [3, 7]","growth inhibition [3, 8]",growth inhibition ([3]; at 50.0 µM),"growth inhibition [4, 7]","growth inhibition [4, 8]",growth inhibition ([4]; at 50.0 µM),"growth inhibition [5, 7]","growth inhibition [5, 8]",growth inhibition ([5]; at 50.0 µM),"growth inhibition [6, 7]","growth inhibition [6, 8]",growth inhibition ([6]; at 50.0 µM)
O=C1NC(c2ccccc2)(c2ccccc2)C(=O)N1SC(Cl)(Cl)Cl,98% (active),98% (active),90.3% (active),100% (active),99% (active),89.3% (active),99% (active),99% (active),90.8% (active),99% (active),99% (active),89.7% (active),99% (active),98% (active),88.5% (active),98% (active),99% (active),87.2% (active)
Cc1ccc2sc3ccc(N)cc3c(=O)c2c1,27%,84% (active),62.6%,24%,74% (active),31.6%,26%,89% (active),60.6%,26%,58%,43.7%,25%,95% (active),66.2%,27%,92% (active),81.8% (active)
NNc1ncc2c(n1)-c1ccccc1OC2,23%,49%,47.3%,6%,38%,18.8%,14%,28%,24.1%,21%,33%,4.1%,12%,40%,-1.1%,13%,53%,89.8% (active)
O=C(OCc1ccccc1)c1ccc(O)cc1,6%,79% (active),96.8% (active),-1%,85% (active),98.3% (active),1%,64%,98.5% (active),2%,39%,85.8% (active),9%,91% (active),97.8% (active),2%,88% (active),99% (active)
CCC(c1ccc(O)cc1)C(CC)c1ccc(O)c(CN(C)C)c1 (stereo not given),1%,76% (active),66.8%,0%,74% (active),45.5%,-6%,98% (active),74.2% (active),-3%,83% (active),42.6%,-1%,83% (active),36.5%,2%,96% (active),65.3%
O=C(NC(c1ccccc1)N1CCOCC1)c1ccccc1 (stereo not given),2%,-1%,99% (active),-7%,7%,95.6% (active),0%,-3%,96.3% (active),-2%,3%,76.9% (active),-3%,-2%,83.4% (active),-9%,-1%,98.8% (active)
C=CC1(c2ccc(OC)cc2)OCCCO1,-11%,99% (active),89.7% (active),-13%,99% (active),92.4% (active),-16%,99% (active),87.5% (active),27%,99% (active),88.7% (active),-27%,100% (active),90.8% (active),-16%,97% (active),89% (active)
c1csc(-c2nnc(C34CC5CC(CC(C5)C3)C4)o2)c1,-31%,93% (active),61.5%,-12%,95% (active),55.3%,-24%,97% (active),83.3% (active),-2%,76% (active),7.3%,-10%,98% (active),86.3% (active),-12%,98% (active),65.3%
CC(C)(C)NCc1cc(Nc2ccnc3cc(Cl)ccc23)cc(-c2ccc(Cl)cc2)c1O,-6%,19%,14.7%,-4%,17%,-16.1%,-5%,-15%,-9.6%,-2%,18%,68.5%,7%,-8%,2.1%,-1%,22%,20.5%
C[C@]12CC[C@H](O)C[C@@H]1CC[C@@H]1[C@@H]2CC[C@]2(C)[C@@H](c3cc(C(F)(F)F)n[nH]3)CC[C@@H]12,12%,94% (active),89.8% (active),3%,86% (active),61.6%,10%,90% (active),63%,7%,92% (active),68.9%,-3%,85% (active),84.3% (active),12%,96% (active),88.7% (active)
